# Laboratory results from ChEMBL document CHEMBL3988442, “University of Dundee, Small-Polar-MMV Screening Library” (2021).
# Out of some 48,000 compounds screened, about 13,000 (27%) showed an effect of 50% or more. This is one part of the list.
# Tested on: Wolbachia pipientis
# Assay: Anti-Wolbachia Cell-Based Screen
# Assay type: functional
# Set-up: scale not given: in the data most compounds retested in dose-response had high values
# Conditions: 5 µM
row,Structure (SMILES),Percent Effect [%]
1,CCC(C)(NCC(=O)OC)c1nccs1 (stereo not drawn),-7.626
2,O=C(O)C(F)(F)F.O=C(O)C(F)(F)F.O=C(O)C(F)(F)F.c1cncc(COCc2cncc3c2CCN(Cc2ccoc2)C3)c1,108.7
3,COCC1c2nnn(CC3CC3)c2CCN1C(=O)c1cc(C)[nH]c1C (stereo not drawn),-16.52
4,Cc1nc(NC(=O)N2CCCC(C(F)(F)F)C2)nn1C (stereo not drawn),-33.51
5,CCS(=O)(=O)c1nccn1-c1cccc(F)c1,-14.2
6,CN(C)CC1CN(Cc2cc(Cl)cc3cccnc23)CCO1 (stereo not drawn),-1.777
7,O=C(CN1CCCC(c2ccn[nH]2)C1)Nc1nncs1 (stereo not drawn),12
8,OCC1COCCN(c2ncccc2C(F)(F)F)C1 (stereo not drawn),17.46
9,O=C(O)CC[C@@H]1CN(c2ncnc3[nH]ccc23)CC[C@@H]1N1CCOCC1,-3.371
10,Cc1cccc(NC(=O)Cn2ncc(SCC(N)=O)c(Cl)c2=O)c1C,-8.805
11,Cc1nsc(N2CCCN(c3ccc(C#N)cn3)CC2)n1,7.107
12,CO[C@@H]1CN(S(=O)(=O)c2cn(C)cn2)[C@@H]2CCCO[C@@H]21.O=C(O)C(F)(F)F,7.147
13,CCn1cnnc1CCNC(=O)C1COc2ccc(OC)cc2C1 (stereo not drawn),0.6591
14,CCc1cc(O)n2nc(C3CCN(C(=O)c4ccncc4)CC3)cc2n1,121.2
15,CNC(=O)CCNC(=O)CCc1c(C)nc2cc(O)nn2c1C,99.53
16,Cn1cc(C(O)CNC(=O)c2ccc(F)cc2Cl)cn1 (stereo not drawn),121.3
17,Cc1nc([C@@H]2C[C@H]3CN(Cc4ccc5c(c4)OCO5)C[C@H]3O2)no1,-16.45
18,CC(=O)NCC(=O)N1C[C@H](OCc2cccnc2)[C@H]2COC[C@H]21,-9.929
19,CCCC(=O)N1Cc2ccccc2CC2(CCN(C)C2)C1 (stereo not drawn),117.7
20,CCOCC(O)CN1CCN(C(=O)c2cccc(F)c2)CC1 (stereo not drawn),0.952
21,Cc1cccc(-c2noc(CN3CCc4nn(C)c(=O)cc4C3)n2)c1,-3.74
22,CCOCC(=O)NCC(CC)(OC)c1ccccc1 (stereo not drawn),1.259
23,CSCC(=O)N1CCC2(CC1)c1ccccc1CC2O (stereo not drawn),-1.136
24,CNC(=O)C(C)(C)N1CCC[C@H]1C(=O)NCCN1CCOCC1,8.557
25,CC(C)N(CC(=O)Nc1ccc(Br)cc1Cl)Cc1cccnc1,-0.1768
26,COc1ccc(NC(=O)NC(C)(C)c2noc(C)n2)cc1,-12.65
27,Cc1ccc(=O)n(CC(=O)N2CCCC(c3nc(C)c(C)s3)C2)n1 (stereo not drawn),-3.398

row,Structure (SMILES),Percent Effect [%]
1,COc1cccc(NC(=O)NCC(O)c2ccc(F)cc2F)c1 (stereo not drawn),109.6
2,O=C(c1cccnc1)N1CCCC(c2ccnc3nccn23)C1 (stereo not drawn),79.76
3,CC(C)c1ncncc1C(=O)N1CCN(Cc2ccsc2)CC1,100.4
4,Cc1cnc(C(=O)N2CCC3(CC2)CC(c2ccncc2)C(=O)N3)cn1 (stereo not drawn),-2.987
5,COc1ccc(CCNC(=O)CC(NC(N)=O)c2ccccc2)cc1 (stereo not drawn),5.015
6,Cc1cc(CN(C)C(=O)CN2CCCCCC2=O)no1,104.9
7,CCCn1cnnc1CNC(=O)CC1C(=O)NCCN1C(C)C (stereo not drawn),-4.75
8,CCC(NS(C)(=O)=O)c1ccccc1C (stereo not drawn),-2.544
9,CN1CCCN(C[C@H]2C[C@H](CO)CN(Cc3cccnc3N)C2)CC1,-5.741
10,Cc1nn(C)c2c(NCc3cccnc3)nc(C3CC3)nc12,-0.9652
11,CCc1noc(C(C)N(C)Cc2cc(Br)ccc2OC)n1 (stereo not drawn),1.676
12,COCC(=O)NC1CCCN(c2ccc(C)cc2)C1=O (stereo not drawn),11.31
13,CCn1cc(CN2CCCC2c2nc(C(C)C)no2)cc1C#N (stereo not drawn),-5.015
14,O=C(NCCn1ccnc1)N1CCN(Cc2ccco2)CC1,103.9
15,CC(C)NC(=O)[C@@H]1CCO[C@@H]2CCN(c3ncccn3)C[C@H]21,-20.97
16,Cc1ccc(NC2CCN(C(=O)c3ccnc(N(C)C)c3)CC2)nn1,106.8
17,Cc1cc(N(C)CCCn2cccn2)nc(-c2cccnc2)n1,95.65
18,CN1CSC[C@H]1C(=O)N1CCC(Cc2ccccc2F)CC1,-34.6
19,COC(=O)Cc1cccc(NC(=O)Cc2cc(C)[nH]n2)c1,1.53
20,Cc1nc(NC(=O)NCc2nc3cccc(C)c3n2C)oc1C,43.9
21,CCc1cnc2c(c1NCc1ccncc1)c(=O)n(C)c(=O)n2C,-11.7
22,COc1ccc2cc(CNc3c(C)nn(C(C)C)c3C)ccc2c1,-4.986
23,COCC(=O)Nc1ccc(-c2noc([C@@H]3CCCN3C)n2)cn1,-1.727
24,O=C(O)C(F)(F)F.O=C1CCCN1Cc1nnc2n1CCN(Cc1ccco1)CC2,95.89
25,Cc1ccc(C(=O)N2CCC3(CCCN(c4ncc(F)cn4)C3)C2)cn1.O=C(O)C(F)(F)F (stereo not drawn),104
26,Cn1cnc2c1CCN(Cc1nc(-c3ccco3)no1)C2,-0.7314
